High-throughput results as filed in PubChem BioAssay.
HIF act: HIF pathway transcriptional activators, primary screen, cell-based, U2OS HRE-luciferase, luminescence. U2OS HRE-luciferase reporter; normalized: DMSO 0%, desferrioxamine 100%. activation, % at 7.5 µM (by protocol). 300,000 compounds, 0.32% hits;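 active = mean activation of at least 10% of the iron chelator positive control signal, with at least half of replicates also reaching 10%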
p-CIP stab down: p/CIP-EGFP fusion destabilizers, primary screen, fluorescence, F442A cells; 290,000 compounds, 0.01% hits; Q05BA5; 16 h; decrease of EGFP signal, % at 10 µM;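 active = EGFP signal decrease of at least 30% at 10 µM or well 3 SD below plate mean, unless failing retest; inactive = the rest, including hits failing retest or dose response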
PolyA inhibitor: polyadenylation inhibitors in yeast reporter cells, primary screen, luminescence, S. cerevisiae. AID 1875, 2009. S. cerevisiae SKY197-pL101 polyadenylation reporter, beta-gal luminescence; efflux-impaired pdr1/pdr3 knockout yeast; score 100 = 6 SD above DMSO. 300,000 compounds, 0.02% hits. activity score, % at 12 µM;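 active = lowest replicate activity score at least 50, where 100 means six control SD above control mean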;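 also: yeast exposed to compound for 9 h at 30 °C; higher score means more reporter readthrough which indicates perturbed polyadenylation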
Platelet DG rel: inhibitors of platelet dense granule secretion, primary screen, cell-based, MLPCN, human platelets; human platelet-rich plasma, SFLLRN dense granule ATP release, luminescence; 300,000 compounds, 0.22% hits; AID 1663, 2009; inhibition, %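 (compounds screened at 7.5 µM in platelet-rich plasma)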;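 active = mean replicate score, as percent of positive control, at or above 50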
AHR activator: AHR activators, primary screen, cell-based, luminescence, luciferase reporter, human | AID 2796, 2010 | 320,000 compounds, 2.5% hits | AHR-responsive luciferase reporter cells | activation, % at 5 µM; in the data active = activation above about 47%;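 also: 0% = vehicle wells and 100% = reference agonist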
AHR act confirm: AHR activators, confirmation, cell-based, luminescence, luciferase reporter, human; shares compounds with AHR activator; human cells, AHR-responsive luciferase reporter; activation, % at 9 µM; 2,300 compounds, 87% hits; AID 2845, 2010; in the data active = activation above about 49%;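 also: HepG2 hepatoma cells carrying a DRE-driven firefly luciferase reporter; 0% = vehicle wells and 100% = reference agonist wells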
PXR counter: human PXR activators, counter-screen for AHR activator project, cell-based, luciferase luminescence; 2,300 compounds, 88% hits; activation, % at 11.6 µM; shares compounds with AHR activator; cell-based PXR reporter; in the data active = activation above about 11%;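 also: human hepatoma DPX-2 cells expressing full-length human PXR; 0% = DMSO and 100% = reference agonist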
Target sequence (O75469 whole entry, looked up): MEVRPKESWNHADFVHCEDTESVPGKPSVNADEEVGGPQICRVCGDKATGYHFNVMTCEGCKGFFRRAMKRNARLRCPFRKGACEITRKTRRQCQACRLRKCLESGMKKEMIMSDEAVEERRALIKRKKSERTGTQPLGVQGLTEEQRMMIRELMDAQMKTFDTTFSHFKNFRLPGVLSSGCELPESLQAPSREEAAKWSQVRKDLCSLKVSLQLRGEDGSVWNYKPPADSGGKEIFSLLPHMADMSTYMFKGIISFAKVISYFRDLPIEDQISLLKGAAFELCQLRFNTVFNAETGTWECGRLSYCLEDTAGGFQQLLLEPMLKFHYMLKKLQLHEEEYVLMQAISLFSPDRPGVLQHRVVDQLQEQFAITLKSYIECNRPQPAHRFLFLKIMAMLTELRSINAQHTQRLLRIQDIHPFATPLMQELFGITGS
The depositor's hits bear a star; nt = no result shown. A selection: hits, their analogues and other compounds. The true share with any hit is near 2.8%.

SMILES	HIF act	p-CIP stab down	PolyA inhibitor	Platelet DG rel	AHR activator	AHR act confirm	PXR counter
C/C(=C\C(=S)Nc1ccccc1)Nc1cccc2ccccc12	2.1	-9.8	-18.3	-2.6	93.6*	27.9	17.5*
Fc1ccc(/C=N/NC(=S)Nc2cccnc2)cc1F	1.4	10.8	14.0	3.8	98.8*	92.0*	14.3*
Cc1ccc(Nc2nc(=O)c3cccnc3s2)c(Br)c1	0.3	-0.1	-12.3	-5.3	13.2	nt	nt
O=C(Nc1cc(F)cc(F)c1)c1ccc(NCCCN2CCCCCC2)c([N+](=O)[O-])c1	0.4	-3.6	-1.6	11.5	83.0*	117.9*	29.0*
CCOc1ccc2c(c1)sc(=NC(=O)C1CC1)n2C	2.2	-11.1	-16.3	0.6	92.3*	70.8*	36.8*
O=C(Cn1c(NCCCO)nc2ccccc21)c1ccc(Cl)cc1Cl	-0.3	-7.9	-1.2	-13.0	120.3*	121.9*	20.2*
O=C(/C=C/c1ccc(Cl)cc1Cl)NC(=S)Nc1ccc(CN2CCOCC2)cc1	0.2	-3.3	-10.0	-1.7	104.6*	21.6	82.6*
Cn1ccsc1=NC(=O)c1ccc(Cl)cc1	3.3	3.3	-7.3	0.1	87.8*	125.9*	25.2*
CCCCN(C(=O)CC1CCCC1)c1c(N)n(CCCC)c(=O)[nH]c1=O	nt	nt	nt	nt	-0.6	nt	nt
O=C(Nc1ccccc1)c1ccc(NCCN2C(=O)CCC2=O)c([N+](=O)[O-])c1	-0.2	-10.0	10.0	-1.6	80.8*	110.2*	23.1*
CCc1ccc(C(=O)NC(CCSC)C(=O)OC)cc1 (stereo unspecified)	1.1	-5.0	21.6	1.4	1.4	nt	nt
Fc1ccc(/C=N/NC(=S)Nc2cccnc2)cc1	1.4	-6.8	-6.6	-1.6	105.4*	52.5*	18.8*
O=C(N/N=C\c1ccc(Cl)s1)C1COc2ccccc2O1 (stereo unspecified)	2.7	11.6	-4.8	1.9	0.5	nt	nt
COc1cccc(NC(=S)Nc2cccc3ccccc23)c1	4.1	-18.8	3.5	7.8	87.7*	25.6	105.3*
O=C(O)Cc1sc(-c2ccc(Cl)cc2)nc1-c1ccccc1	-0.4	-1.0	11.7	1.2	-0.2	nt	nt
CCn1cc(C(=O)NCCCN2CCCC(C)C2)c(=O)c2cc(S(=O)(=O)N(C)C3CCCCC3)ccc21 (stereo unspecified)	0.1	0.9	12.3	2.9	2.1	nt	nt
COc1ccccc1NC(=O)CNC(=O)c1ccccc1	-0.4	-3.4	8.3	0.7	6.7	nt	nt
CC(=O)Nc1ccc(/C=N/Nc2nc3ccccc3s2)cc1	1.8	-4.5	-4.5	29.1	nt	nt	nt
O=C(O)C[C@@H](CNC(=O)COc1ccc2ccc(=O)oc2c1)c1ccc(Cl)cc1	-0.3	-23.2	12.7	4.6	-0.4	nt	nt
CC(=O)Nc1sc(-c2ccc(Cl)cc2)nc1-c1ccccc1	-2.2	4.2	0.1	1.5	92.1*	-4.1	15.8*
CC(=O)c1cc(C(=O)N2CCCC(C(=O)c3ccc(Cl)cc3)C2)cs1 (stereo unspecified)	0.3	-2.8	20.1	-6.6	-1.2	nt	nt
CCn1c2ccccc2c2cc(NC(=O)COC(=O)c3ccc(O)cc3)ccc21	0.3	nt	4.2	-2.7	39.6	nt	nt
COc1cccc(Cn2nnc(C(=O)Nc3cc(C)ccc3OC)c2N)c1	-0.3	-31.5	-4.7	-12.8	127.8*	33.7	25.9*
O=C(NN=Cc1cc(Br)c(O)c(Br)c1)c1ccccc1NS(=O)(=O)c1cccs1	nt	nt	nt	nt	3.1	nt	nt
COc1ccc(N2CCN(c3cc(C)c4cccc(C)c4n3)CC2)cc1	0.5	-0.9	1.4	2.4	129.3*	94.7*	12.8*
SMILES	HIF act	p-CIP stab down	PolyA inhibitor	Platelet DG rel	AHR activator	AHR act confirm	PXR counter
CC(=O)c1c(C)oc2c1cc(NS(=O)(=O)c1ccc(C(=O)O)cc1)c1ccccc12	-3.1	-11.8	-13.8	-3.2	38.9	nt	nt
CC(C)(C)c1cc(C(=O)NCCCn2ccnc2)cc(C(C)(C)C)c1	0.6	-2.4	10.3	0.4	9.2	nt	nt
CCC1=NN=C(c2ccc(F)cc2)C(c2c[nH]c3ccccc23)N1O (stereo unspecified)	3.1	4.4	-4.9	3.8	86.7*	78.5*	19.9*
O=C(NCc1ccccc1F)C12CC3CC(CC(C3)C1)C2	0.0	nt	0.7	-2.4	-1.9	nt	nt
COc1cc(/C=C/c2nnc3c4ccccc4ncn23)cc(OC)c1OC	0.7	-0.6	2.9	-6.4	45.4	nt	nt
COc1cccc(CN(C)C(=O)CN2C(=O)NC(c3ccccc3)(c3ccccc3)C2=O)c1	nt	nt	nt	nt	1.1	nt	nt
O=C1CCCc2nc3c(cc21)C(O)Oc1c-3ccc2ccccc12 (stereo unspecified)	-0.4	3.1	1.7	2.6	147.8*	13.0	44.8*
CC(=O)Nc1ccc2c(c1)C(=O)c1ccccc1C2=O	4.5	5.7	-19.6	0.0	152.2*	120.9*	34.9*
CCN(CC)c1ccc(NC(=O)c2cccc(F)c2)c(C)c1	1.8	-0.7	11.4	-1.2	-0.1	nt	nt
Cc1occc1C(=O)N/N=C/c1c[nH]c2ccccc12	1.2	-7.1	4.6	16.8	123.2*	111.6*	23.4*
Cc1cc(C)n2ncc(-c3cccc(Br)c3)c2n1	2.0	-12.3	2.4	1.4	87.9*	119.8*	24.2*
Cc1cc(C)nc(N/N=C/c2sccc2C)n1	1.8	4.5	-1.4	8.6	3.9	nt	nt
O=c1[nH]c(/C=C/c2ccccc2OC(F)F)nc2c1cnn2-c1ccccc1	0.4	-11.3	4.7	6.6	85.2*	16.3	33.2*
O=C(CN1CCOCC1)N/N=C/c1cc2ccccc2nc1Cl	-0.1	-12.2	-1.2	-36.2	0.9	nt	nt
O=C(N/N=C/c1ccccn1)c1cc(-c2ccccc2Cl)n[nH]1	2.0	15.8	5.0	13.4	9.2	nt	nt
O=C(/C=C/c1cc([N+](=O)[O-])ccc1OC(F)F)Nc1cccc2ccccc12	1.2	2.3	10.0	2.0	3.7	nt	nt
COc1cccc(-c2noc(-c3ccc(Br)o3)n2)c1	nt	-2.9	nt	nt	83.7*	87.7*	5.1
O=C(O)c1cccc(NC(=S)N/N=C/c2cccnc2)c1	-2.1	3.7	2.4	-8.9	3.6	nt	nt
COc1cccc(C(=O)Nc2cccc3ccccc23)c1OC	1.3	1.2	-15.5	-1.9	117.1*	107.5*	44.4*
Cc1nc(C)c(-c2csc(Nc3ccccn3)n2)s1	1.9	-9.4	9.6	1.0	83.3*	22.9	35.0*
Cc1cc(N/N=C\c2ccccc2)nc(-c2ccccc2O)n1	1.3	0.3	7.8	-4.4	82.3*	107.9*	15.2*
Cc1cccc(NC(=S)Nc2cccc(C(F)(F)F)c2)n1	-1.6	19.7	-18.4	-4.5	103.7*	125.5*	22.5*
O=C(Nc1cccc2ccccc12)c1cc2c(cc1Br)OCO2	0.2	3.4	-20.9	0.9	82.1*	94.8*	119.8*
N#Cc1nc(-c2ccccc2)oc1NCCCn1ccnc1	0.6	-2.2	0.0	2.0	98.6*	104.2*	28.3*
COc1cc(C(F)(F)F)ccc1C(=O)NCCc1ccco1	3.6	0.5	-5.6	1.5	-2.0	nt	nt
